Hits are enriched below; roughly 0.43% of the tested compounds scored in any of these assays.
GAA glycogen: GAA glycogen-cleavage inhibition or activation | P10253 | recombinant GAA, glycogen substrate, Amplex Red glucose oxidase fluorescence | Potency, µM (top dose mostly 76.4 µM), for inactives: at the top dose activity change, negative = inhibition, usual class: inhibitors | hit rate 0.38% among 300,000;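 note: potency is the fitted concentration of half-maximal effect; 0% = full enzyme reaction and -100% = no-enzyme basal signal; the screen sought inhibitors and activators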
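Recombinant human enzyme (4 nM); glycogen substrate; 37 C, 40 min, pH 5.0. Readout: coupled glucose oxidase/Amplex Red fluorescence.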
GLA inh pH 4.5: blocks human alpha-galactosidase A at pH 4.5; purified enzyme, 4-MU-alpha-Gal fluorescence, pH 4.5; activity change, negative = inhibition, % at 105 µM; 230,000 tested, under 10 active;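 note: 0% = full activity with enzyme and -100% = basal without enzyme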
GAA inhib: blocks human lysosomal alpha-glucosidase. hit rate 0.005% among 200,000. P10253. Potency, µM (highest dose often 76.9 µM), for inactives: at the top dose activity change, negative = inhibition, hits mostly inhibitors. AID 1466. purified human GAA, 4-MU-alpha-glucoside fluorescence;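 note: potency is the fitted concentration of half-maximal effect; plate controls were uninhibited enzyme wells for no effect and no-enzyme background for full effect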
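Activity normalized between no-enzyme (basal) and enzyme-only wells. Conditions: 4 nM human enzyme, 400 uM fluorogenic substrate, citrate/phosphate pH 5.0 with Tween-20, 20 min room temperature, compounds up to 77 uM.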
aGlu spleen mod: inhibits or activates alpha-glucosidase in human spleen homogenate; P10253; AID 2112; Potency, µM (titrated, usually from 79.9 µM), for the others: at the top dose activity change, negative = inhibition, most hits filed as inhibitors; hit rate 0.006% among 240,000; human spleen homogenate, 4-MU-alpha-glucoside fluorescence;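 note: potency is the fitted concentration of half-maximal effect; 0% = enzyme with vehicle and -100% = no enzyme basal signal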
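Enzyme source: human spleen homogenate, 1 ug/well. Buffer 50 mM citric acid/K phosphate pH 5.0, 0.01% Tween-20. 4-MU-alpha-glucoside 1 mM; 37 C x 40 min; NaOH/glycine stop; fluorescence.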
N370S GC mod: inhibits or activates N370S mutant glucocerebrosidase; N370S GC spleen homogenate, 4MU-glucoside fluorescence; hit rate 0.092% among 330,000; AID 2101; Potency, µM (top dose mostly 59.4 µM), without a hit: at the highest dose activity change, negative = inhibition, usual class: inhibitors;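 note: potency is the fitted concentration of half-maximal effect; 0% = full enzyme activity and -100% = no enzyme basal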
aGal spleen mod: alpha-galactosidase A (human) modulation. P06280. human spleen homogenate, 4MU-alpha-Gal fluorescence, 40 min. Potency, µM (top dose mostly 80 µM), without a hit: top-dose activity change, negative = inhibition, usual class: inhibitors. hit rate 0.008% among 240,000;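 note: potency is the fitted concentration of half-maximal effect; 0% = enzyme with vehicle and -100% = no enzyme basal signal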
Target sequence (P06280 32-429 limits assumed): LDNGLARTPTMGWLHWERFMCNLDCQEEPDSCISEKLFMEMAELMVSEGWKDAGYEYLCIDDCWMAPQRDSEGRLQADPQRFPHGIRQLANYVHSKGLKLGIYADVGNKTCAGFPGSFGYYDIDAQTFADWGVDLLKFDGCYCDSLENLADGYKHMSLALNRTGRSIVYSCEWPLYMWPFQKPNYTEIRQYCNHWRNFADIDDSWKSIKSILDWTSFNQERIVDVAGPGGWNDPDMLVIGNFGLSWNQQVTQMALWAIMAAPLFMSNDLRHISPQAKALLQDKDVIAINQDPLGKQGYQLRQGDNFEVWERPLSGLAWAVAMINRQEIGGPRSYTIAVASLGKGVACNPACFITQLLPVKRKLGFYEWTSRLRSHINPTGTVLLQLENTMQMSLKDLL
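qHTS titration in buffer at pH 5.0. Alpha-galactosidase activity in spleen homogenate was measured via 4-methylumbelliferone release from 1 mM fluorogenic substrate after 40 min at 37C and a pH 10 stop. AC50 came from Hill fits of control-normalized data.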
* marks the source's active call; other numbers are inactive results; u = inconclusive; x = no result shown; [ ] = dose if it differs, or a comment. Calls come from the whole dose curve; as a rule, active = well fitted curve in the direction sought with a large enough effect; inconclusive = small, poorly fitted or top-dose-only effect, or another doubt; inactive = no such curve, though single readings can be large; an effect the other way counts as inactive or inconclusive.

SMILES	GAA glycogen	GLA inh pH 4.5	GAA inhib	aGlu spleen mod	N370S GC mod	aGal spleen mod
C=CCN=c1scc(C)n1/N=C/c1ccc(O)c(O)c1	u	-6	-12%	-20%	-20%	-5%
Cc1c(NC(C)c2cc(Cl)ccc2O)c(=O)n(-c2ccccc2)n1C (centres undefined)	11µM*	1	-7%	1%	0%[12.8 µM]	7%
CCOc1cc(CNCCO)cc(Br)c1OCc1ccc(Cl)cc1Cl	-4%	-3	-15%	-9%	10µM*	-4%
COCCN1C(=S)N[C@@H](c2ccccc2)C(C(=O)OC)=C1C	18%[76.3 µM]	x	x	x	2%	x
O=C1CC(Nc2ccccc2)C(=O)N1c1ccc(N2CCOCC2)cc1 (centres undefined)	6%	8	-8%	-5%	-24%	9%
Cc1ccc(C(=O)NNc2cc(N3CCCC3)nc(N3CCCC3)n2)cc1	28µM*	6	6%	0%	-1%	11%
C[C@@H](c1ccccc1)N1C(=O)[C@H]2[C@@H]3[C@H](O)[C@H](O)CC(=O)[C@H]3CC[C@H]2C1=O	x	x	x	3%[17.4 µM]	12%[12.8 µM]	u
Cc1noc(C)c1C(=O)NNc1ccc(C(C)C)cc1	40µM*	8	-5%	12%	9%	14%
CCN(C(=O)c1coc(=O)c(Br)c1)c1ccc2c(c1)OCO2	18µM*	19	u	3%	15%	19%
S=C(Nc1ccccc1)N1CCC(C2CCN(C(=S)Nc3ccccc3)CC2)CC1	-8%	-11	0%	0%	6%	5%
OC1CCN(C(=S)Nc2ccc(Nc3ccccc3)cc2)CC1	4µM*	-2	8%	5%	-1%	2%
CC(=O)Oc1c(C)cc(O)c2ccccc12	14µM*	-1	2%	2%	8%	4%
CC12CCC(C(=O)NNc3ccccc3)(OC1=O)C2(C)C (centres undefined)	28µM*	-1	5%	-4%	-15%	0%
O=C(CN1CCN(c2ccc(O)cc2)CC1)N1CCc2ccccc21	5µM*	x	x	x	-10%	x
COc1ccc(-c2[nH]c3ccccc3c2SCCNC(=O)c2cc(OC)c(OC)c(OC)c2)cc1	4%[76.3 µM]	x	x	x	x	x
Cn1sc(=O)n(Cc2ccccc2)c1=O	x	x	x	10%	-3%	20%
C[C@@H](c1ccccc1)N1C(=O)[C@H]2[C@@H]3[C@H](O)C=CC(=O)[C@H]3CC[C@H]2C1=O	x	x	x	1%[17.4 µM]	4%[12.8 µM]	-11%[17.5 µM]
C=C(C)c1cccc(C(C)(C)NC(=O)Nc2ccc(C(N)=O)cc2)c1	5%	3	0%	3%	-2%	2%
C[C@H](CCC(=O)NCC(=O)O)C1CC[C@H]2C3CC[C@@H]4C[C@H](O)CC[C@]4(C)C3C[C@H](O)[C@]12C (some centres undefined)	x	x	x	-17%	-3%	-20%
